KDM5B inh: Primary screen for KDM5B Histone Demethylases FDH-coupled qHTS; Lysine-specific demethylase 5B (Homo sapiens), Q9UGL1; KDM5B demethylase, FDH-coupled NADH fluorescence (FDH is formaldehyde dehydrogenase); Potency, µM (doses to about 57.7 µM), most hits filed as inhibitors; 220,000 compounds, 2.6% hits; AID 1347165, 2019; active = well fitted inhibition curve with a large enough effect; inconclusive = small, poorly fitted or top-dose-only effect; inactive = no such curve, though single readings can be large or run the other way; note: potency is the fitted concentration of half-maximal effect; 0% is about no effect; nearly all actives have a fitted effect of over 70% in size
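qHTS format, multiple compound concentrations. Buffer 50 mM HEPES pH 7.5/0.01% Tween-20; 200 nM KDM5BΔAP final; 10 min compound preincubation; substrate-mix levels 12.5 µM peptide, 25 µM α-KG, 0.25 mM NAD⁺; 30 min RT; ΔRFU.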
IP6K1 inhibitor: Primary qHTS assay for small molecule inhibitors of Inositol hexaphosphate kinase 1 (IP6K1) | Inositol hexakisphosphate kinase 1 (Homo sapiens), Q92551 | IP6K1 kinase, ADP-Glo luminescence, 2 h; hits give low values | activity change, % (series mostly up to about 58 µM) | 140,000 compounds, 0.81% hits; in the data active = activity change below about -25%; note: % is set by controls: 0 for no effect and ±100 for the full control effect
Target sequence (Q92551 whole entry, looked up): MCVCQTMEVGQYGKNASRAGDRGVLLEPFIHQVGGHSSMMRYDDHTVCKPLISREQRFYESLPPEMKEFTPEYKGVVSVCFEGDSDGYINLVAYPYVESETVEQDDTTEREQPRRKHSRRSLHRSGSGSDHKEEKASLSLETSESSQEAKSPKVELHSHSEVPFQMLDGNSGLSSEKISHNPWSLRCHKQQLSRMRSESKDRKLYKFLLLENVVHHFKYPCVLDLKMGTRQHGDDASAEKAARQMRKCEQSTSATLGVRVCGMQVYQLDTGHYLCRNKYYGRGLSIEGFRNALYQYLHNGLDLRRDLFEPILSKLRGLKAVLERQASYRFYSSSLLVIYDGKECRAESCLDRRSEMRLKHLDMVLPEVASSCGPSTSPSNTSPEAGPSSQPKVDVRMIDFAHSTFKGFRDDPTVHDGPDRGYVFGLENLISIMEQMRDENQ
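ADP-Glo luminescence measures ADP made by human IP6K1 during a 2 h RT reaction with ATP/IP6 (mix at 1.3 mM/130 uM); top library doses 57.5 and 19.1 uM final.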
* marks the source's active call; other numbers are inactive results. Compounds with a hit are over-represented: about 2.7% of the library has one in this group of screens.

For O=C(c1cc(-c2ccccc2F)cc2c1OCCN2Cc1cccnc1)N1CCCC1 the results were KDM5B inh inconclusive and IP6K1 inhibitor -16.0.
Screening Cc1nn(CCC(=O)Nc2cccc(C(F)(F)F)c2)c(C)c1S(=O)(=O)N1CCC(C)CC1 returned KDM5B inh inactive.
`COc1ccc(-c2cnc3[nH]cc(CC(=O)N4CCOCC4)c3c2)cn1` gave KDM5B inh inconclusive and IP6K1 inhibitor -12.0.
For O=C(NCc1cnccn1)c1ccc(-c2ncc3cnc(-c4cccc(F)c4)cn23)cc1 the results were KDM5B inh 35.5µM* and IP6K1 inhibitor -7.8.
Screening COC(=O)CNC(=O)c1cc(-c2cc(Cl)cc(Cl)c2)c2cccn2n1 returned IP6K1 inhibitor 2.2.
`O=C(O)c1ccc(CS(=O)c2ccc(F)cc2)o1` (configuration not stated) gave KDM5B inh inactive.
For CCC1CCCCN1CCNC(=O)CCc1cc2ccccc2[nH]c1=O (configuration not stated) the results were KDM5B inh inconclusive and IP6K1 inhibitor -3.6.
For O=C(NCc1ccc(F)cc1)c1nc(-c2ccc(F)cc2)c2ccccn12 the results were KDM5B inh 31.6µM* and IP6K1 inhibitor 6.5.
O=C(NC1CCN(c2cc(-c3cccs3)[nH]n2)C1)c1ccc2nc[nH]c2c1 (configuration not stated) was read as KDM5B inh inconclusive and IP6K1 inhibitor 5.0.
`COc1ccc(-c2ccc(C(=O)NC3CC3)cc2)nn1` gave IP6K1 inhibitor -21.5.
Screening CC(Sc1nnc(-c2ccccc2F)n1C1CC1)c1ccccc1 (configuration not stated) returned KDM5B inh inactive.
For C[C@@]1(O)CCN(Cc2ccc3c4c(cccc24)C(=O)OC3)C[C@@H]1O the results were KDM5B inh 28.2µM* and IP6K1 inhibitor 5.3.
O=C(NCc1cccc(F)c1)C1CCCCN1Cc1ccc(-c2cccs2)cc1 (configuration not stated) was read as IP6K1 inhibitor -7.4.
CCc1noc(-c2cccn3c(CNC(=O)c4ccccn4)nnc23)n1 was read as KDM5B inh 25.1µM* and IP6K1 inhibitor 13.7.
`Cc1noc(-c2cccs2)c1C(=O)NC(C)c1cccc2ccccc12` (configuration not stated) gave KDM5B inh 31.6µM* and IP6K1 inhibitor -8.2.
Screening O=[S+]1([O-])N(Cc2ccccc2)C[C@H](O)[C@]12CCN(Cc1ccc(OC(F)F)cc1)C2 returned IP6K1 inhibitor -1.4.
O=C(NCCc1ccc(Cl)cc1)C1CCN(Cc2ccccc2-c2ccccc2F)CC1 was read as IP6K1 inhibitor 16.3.
COCCN1Cc2ccc(NCc3ccccc3)nc2C(C)(C(=O)N(C)CCOC)C1 (configuration not stated) was read as KDM5B inh 35.5µM* and IP6K1 inhibitor 8.1.
`CCOC(=O)C1(Cc2ccc(OC)cc2)CCN(C(=O)c2cccc(Cl)c2)CC1` gave KDM5B inh inconclusive and IP6K1 inhibitor 5.6.
For COc1ccc(C2Cn3nnc(-c4noc(-c5ccc(C)s5)n4)c3CO2)cc1 (configuration not stated) the results were KDM5B inh inconclusive and IP6K1 inhibitor -5.0.
For CN(c1ccccc1)c1ccc2c(n1)CN(Cc1ccccc1)C(=O)CO2 the results were KDM5B inh 35.5µM* and IP6K1 inhibitor -5.4.
For CCCN(Cc1ccc(OCC)c(OCC)c1)C(=O)c1cc2ccccc2oc1=O the results were KDM5B inh inactive.
COC[C@@H]1CN(c2cnccn2)C[C@H]1C(=O)NCCCn1cccn1 was read as KDM5B inh 20µM* and IP6K1 inhibitor 13.7.
For CN(C)c1cccc(NC(=O)c2ccc3c(c2)NC(C)(COc2cccnc2)CO3)c1 (configuration not stated) the results were KDM5B inh inconclusive and IP6K1 inhibitor -15.2.
`CSc1ccc(-c2ccc3c(c2)C(=O)N2CC[C@H](NC(=O)c4cccs4)C[C@H]2C(=O)N3)cc1` gave KDM5B inh 28.2µM* and IP6K1 inhibitor 7.4.
Screening O=C1NC2(CCN([S+](=O)([O-])c3ccccc3)C2)COc2ccccc21 (configuration not stated) returned KDM5B inh inactive and IP6K1 inhibitor 10.1.
Screening CN1CCN(c2ccc(-c3nccc4c(=O)cc(N(C)C5CCOCC5)oc34)cn2)CC1 returned KDM5B inh inconclusive and IP6K1 inhibitor -19.6.
COc1ccc(-c2nc3c(c(=O)[nH]2)CCN(C(=O)Cc2ccsc2)C3)cc1 was read as KDM5B inh inconclusive and IP6K1 inhibitor 5.6.
Screening COCCNc1ccc2nnc(-c3ccc(OC)cn3)n2n1 returned KDM5B inh 39.8µM* and IP6K1 inhibitor -17.9.
`Cc1cc(C[C@@H]2COC[C@@H]2NC(=O)c2cc(-c3ccccc3O)n[nH]2)on1` gave KDM5B inh inactive and IP6K1 inhibitor -8.3.
Cn1ncc2c(C(=O)NCCc3ccccn3)cc(-c3ccc(C(F)(F)F)cc3)nc21 was read as IP6K1 inhibitor -10.0.
`Cc1ccc(Nc2ncnc3c2nc2n3CCCC2)cc1F` gave KDM5B inh inactive and IP6K1 inhibitor -15.2.
Screening COc1cccc(Nc2ccc3c(n2)C(C)(C(=O)NCc2cccs2)CN(C)C3)c1 (configuration not stated) returned KDM5B inh 28.2µM* and IP6K1 inhibitor -8.4.
Screening CC(C)c1ccc(S(=O)(=O)c2nnn3c2nc(N2CCCCC2)c2ccccc23)cc1 returned KDM5B inh 89.1µM* and IP6K1 inhibitor 10.2.
For Cc1ccc(-c2nc3cnccn3c2NCCC(=O)N2CCCCC2)cc1 the results were KDM5B inh 31.6µM* and IP6K1 inhibitor 18.0.
Screening O=C(Nc1ccccc1C(=O)N1CCOCC1)c1cccc(Br)c1 returned KDM5B inh inactive.
`CN(C(=O)Cn1nc(-c2ccccc2)ccc1=O)C1CCS(=O)(=O)C1` (configuration not stated) gave KDM5B inh inactive.
`O=C(c1nn(Cc2ccccc2)c(=O)c2ccccc12)N1CCN(C(=O)C2CC2)CC1` gave KDM5B inh inactive.
`Cc1ccc(NC(=O)c2ccc(Cn3ccn4nc5c(c4c3=O)CCCC5)cc2)cc1` gave KDM5B inh inconclusive and IP6K1 inhibitor 9.7.
Screening Cc1noc(C)c1CS(=O)(=O)c1ccccc1Cl returned KDM5B inh inactive.
`COc1ccc(CC(=O)N2CCC(N3C(=O)c4c(c(C)nn4-c4ccccc4)C3C)C2)cc1` (configuration not stated) gave IP6K1 inhibitor 6.6.
`COc1cccc(CNC(=O)c2ccc3nnc(-c4cccc(C(F)(F)F)c4)n3c2)c1` gave IP6K1 inhibitor -9.1.
CC(CNC(=O)c1nn(C)c(=O)c2ccccc12)c1ccccc1 (configuration not stated) was read as KDM5B inh inactive.
Screening COCCNC(=O)c1cc(-c2cnn(Cc3ccccc3)c2)cc2ncn(C)c12 returned KDM5B inh 35.5µM* and IP6K1 inhibitor 10.0.
`O=C(c1nc(-c2ccsc2)c2ccccn12)N1CCOCC1` gave KDM5B inh 35.5µM* and IP6K1 inhibitor 9.0.
`O=C(NC1CCN(c2ccnc3ccnn23)CC1)c1ccncc1` gave IP6K1 inhibitor -14.0.
Cn1nc(C2CCNCC2)c2c(C(=O)NC3CC3)cc(C3CC3)nc21 was read as KDM5B inh 89.1µM* and IP6K1 inhibitor 4.3.
Screening O=C1OCCN1CCNc1ccc(-c2nc(-c3ccccc3F)no2)cn1 returned KDM5B inh 28.2µM* and IP6K1 inhibitor 9.8.

High-throughput results deposited in PubChem by National Center for Advancing Translational Sciences (NCATS).
